NPC1 prom act – activates the NPC1 promoter | Huh7 NPC1 promoter luciferase reporter, 24 h | Potency, µM (titrated, usually from 9.22 µM), actives largely listed as activators | hit rate 2.4% among 320,000 | AID 485313; note: nearly all actives have a fitted effect of over 60% in size
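Compounds in DMSO were transferred onto Huh7 NPC1-luciferase reporter cells pre-incubated 2 h; after 24 h at 37 °C, Amplite reagent was dispensed and luminescence recorded 10 min later.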
Rab9 promoter act – activators of Rab9 promoter; hit rate 2.8% among 320,000; Potency, µM (highest dose often 9.22 µM), usual class: activators; Huh7 Rab9 promoter-luciferase reporter, luminescence, 24 h; AID 485297; note: nearly all actives have a fitted effect of over 60% in size
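Huh7 cells stably carrying a Rab9 promoter-luciferase reporter, 1500 cells per well in OP-MEM I with 10% FBS, treated with compound 24 hours at 37C. Luciferase activity read by luminescence after 10 minutes with Amplite reagent.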
ELG1 repair inh – inhibitors of ELG1-dependent DNA repair in HEK293T cells; HEK293T ELG1-luciferase reporter, luminescence, 16 h; DNA damage induced by 5-fluorouridine; Potency, µM (series often up to 46.1 µM), hits mostly inhibitors; hit rate 2.3% among 330,000; note: nearly all actives have a fitted effect of over 55% in size
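In this reporter screen, reduction of luminescence relative to DMSO vehicle indicated activity. Compounds and 5-fluorouridine were added together to 2,000 cells per well, incubated for 16 hr at 37 °C, then developed with ONE-Glo.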
FLuc modulator – counter-screen for miR-21 project: firefly luciferase inhibitors or activators; P08659; purified FLuc, Km substrates, luminescence inhibition; Potency, µM (top dose mostly 57.5 µM), actives largely listed as inhibitors; hit rate 6.9% among 360,000; note: nearly all actives have a fitted effect of over 55% in size
Target sequence (P08659 whole entry, looked up): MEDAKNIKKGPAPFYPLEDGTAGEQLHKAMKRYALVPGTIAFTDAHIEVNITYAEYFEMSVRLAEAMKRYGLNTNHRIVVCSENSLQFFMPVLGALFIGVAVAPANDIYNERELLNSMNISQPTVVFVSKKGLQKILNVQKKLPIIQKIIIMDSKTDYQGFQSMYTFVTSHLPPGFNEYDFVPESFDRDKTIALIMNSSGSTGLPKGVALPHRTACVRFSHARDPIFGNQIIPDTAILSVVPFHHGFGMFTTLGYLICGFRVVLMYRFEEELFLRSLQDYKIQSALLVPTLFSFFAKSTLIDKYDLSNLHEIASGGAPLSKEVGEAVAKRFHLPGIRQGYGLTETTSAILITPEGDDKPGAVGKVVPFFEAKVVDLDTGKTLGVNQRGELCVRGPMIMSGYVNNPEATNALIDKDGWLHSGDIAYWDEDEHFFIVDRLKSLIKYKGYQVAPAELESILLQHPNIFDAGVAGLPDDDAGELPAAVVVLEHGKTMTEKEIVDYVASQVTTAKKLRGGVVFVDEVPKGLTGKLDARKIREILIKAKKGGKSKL
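Purified P. pyralis luciferase (10nM final) with 10uM D-luciferin and 10uM ATP (Km levels) in 50mM Tris acetate pH 7.5, 10mM Mg acetate, 0.01% Tween-20, 0.05% BSA; qHTS 6-point titration, ~60 µM downward; luminescence read.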
ELG1 genotox – genotoxicity induction in ELG1-luciferase HEK293T cells. hit rate 1.3% among 330,000. HEK293T ELG1-luciferase reporter, luminescence, 16 h. Potency, µM (top dose mostly 46 µM), hits mostly activators. AID 504466; note: nearly all actives have a fitted effect of over 60% in size
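HEK293T cells expressing luciferase-tagged ELG1 were exposed to compound or DMSO vehicle for 16 hr at 37 °C and 5% CO2. Luciferase activity was then measured with ONE-Glo after 30 min at room temperature.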
SMN2 splice enh – increases expression of the SMN2 splice variant; HEK293 SMN2-luciferase splicing reporter, luminescence, 30-36 h; Potency, µM (doses to about 46.1 µM), usual class: activators; hit rate 2.8% among 210,000; note: nearly all actives have a fitted effect of over 55% in size
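HEK293 cells carry an SMN2 minigene-luciferase reporter in which exon 7 inclusion puts luciferase in frame. Cells were seeded at 2000 cells/well, attached for 10-12 hours, then exposed to compounds for 30-36 hours at 37C before ONE-Glo luminescence.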
Hits are given with their value; – = inactive; ? = inconclusive; · = no result given; [ ] = remark or other dose. Rows were chosen to be rich in hits. Some 9.2% of all compounds tested hit in one or more screens of this group. Calls come from the whole dose curve; as a rule, active = well fitted curve in the direction sought with a large enough effect; inconclusive = small, poorly fitted or top-dose-only effect, or another doubt; inactive = no such curve, though single readings can be large; an effect the other way counts as inactive or inconclusive.

SMILES | NPC1 prom act | Rab9 promoter act | ELG1 repair inh | FLuc modulator | ELG1 genotox | SMN2 splice enh
COc1ccc(C)cc1NC(=O)n1ncc2c(C)cccc21 | – | – | – | 7.57µM | – | ·
CCOC(=O)N/N=C(\C)c1ccc(Br)cc1 | – | – | ? | 17µM | ? | –
Cc1cc(C)cc(NC(=O)c2cc(C)n(Cc3cccs3)c2C)c1 | 1.1µM | 0.71µM | ? | 0.34µM | ? | ·
CN(C(=O)c1cccs1)c1ccc(OCC(=O)Nc2ccc(C(=O)O)cc2)cc1 | – | – | – | 16.9µM | – | ·
CCOc1ccc(NC(=O)c2cc(-c3ccc(C)c(F)c3)on2)c([N+](=O)[O-])c1 | · | · | · | – | · | ·
COc1cc(C)ccc1OCCCOc1ccccc1Br | ? | 1.4µM | ? | 19µM | ? | –
COc1ccc(C(=O)N2CCN(c3nc4c(C)c(Cl)ccc4s3)CC2)c(OC)c1 | · | · | · | – | · | ·
Cc1cc([N+](=O)[O-])ccc1NC(=O)/C=C/c1cccs1 | ? | ? | – | ? | – | 16µM
CCC(O)c1cc2c(cc1NC(=O)c1cccc(Br)c1)OCCO2 (stereo not given) | · | · | · | – | · | –
COc1cc(CCC(=O)Nc2ccc(C)c(S(=O)(=O)N(C)C)c2)cc(OC)c1OC | – | – | 9.2µM | – | – | –[1.84 µM]
C=CCc1c(C)nc(-c2ccccc2)nc1N/N=C(\C)c1ccccc1 | – | – | ? | 17µM | – | –
CN(CC(=O)Nc1ccc(F)cc1)C(=O)CN1C(=O)NC2(CCCc3ccccc32)C1=O (stereo not given) | – | –[1.84 µM] | – | – | – | ·
Cc1ccc(NC(=O)CSc2nc3ccccc3nc2Cc2ccccc2F)cc1F | · | · | · | – | · | –
COc1ccc2oc(=O)c(C(=O)NCCc3c(C)[nH]c4c(C)cccc34)cc2c1 | · | · | · | – | · | –
O=C(O)c1ccc2nc(-c3ccco3)c(-c3ccco3)nc2c1 | – | – | – | ? | – | –
CN1C(=O)C2(C(C#N)=C(N)N(c3cc(Cl)cc(Cl)c3)C3=C2C(=O)CCC3)c2ccccc21 (stereo not given) | – | – | 10µM | – | – | –
COCCn1c(-c2ccc(Br)cc2)csc1=Nc1cccnc1 | – | – | 12µM | – | – | –
O=C(Nc1ccc(SC(F)F)cc1)c1cc(-c2ccc3c(c2)OCCO3)on1 | · | · | · | 5.4µM | · | ·
CCCCc1ccc(NC(=O)CSC2=C(C#N)C(c3ccco3)C3=C(CCCC3=O)N2)cc1 (stereo not given) | – | – | 18µM | – | – | –
Cc1ccc(NC(=O)NCCCN2CCCC2=O)cc1 | – | – | ? | ? | ? | –
Brc1ccc(-c2ccc(CNCc3ccccn3)o2)cc1 | – | – | – | 15µM | – | ·
CC(C)Cc1ccc(-c2cc(=O)[nH][nH]2)cc1 | – | – | – | 17µM | – | –
COc1ccc(-c2cn3c(C)c(C(=O)NC(C)(C)C)sc3n2)cc1 | 2µM | 0.63µM | ? | 5.4µM | ? | ·
C=CCc1cccc2cc(C(=O)O)c(=O)oc12 | – | – | – | – | – | –
C=CCn1c(SCC(=O)Nc2sccc2C(N)=O)nc2sc(CC)cc2c1=O | – | – | ? | ? | – | ·
SMILES | NPC1 prom act | Rab9 promoter act | ELG1 repair inh | FLuc modulator | ELG1 genotox | SMN2 splice enh
C[C@@H]1COC(=O)[C@H](Cc2ccc(F)cc2)C/C=C\C[C@@H](CC(=O)NCCO)C(=O)N1 | · | · | – | · | – | ·
COc1cccc(-n2nc(-c3ccnn3-c3ccc(C)cc3)c(=O)n(C)c2=O)c1 | – | – | 21µM | – | – | –
O=C(c1ccc(CSc2nc3ccncc3n2Cc2ccccc2)cc1)N1CCCCCC1 | · | · | · | 17µM | · | –
CCOc1ccc(CCNC(=O)COC(=O)c2ccc(OC)c(OC)c2OC)cc1OCC | – | – | 9.2µM | – | – | –
CCOC(=O)C1CCN(C(=O)c2cc(S(=O)(=O)N3CCOCC3)ccc2C)CC1 | – | – | – | – | – | ·
CCOc1ccccc1NC(=O)CN1C(=O)COc2ccc(S(=O)(=O)N3CCCCC3)cc21 | · | · | · | – | · | ·
CCOC(=O)c1c(S(=O)(=O)N2CCC(C(=O)N3CCN(c4cccc(C)c4C)CC3)CC2)c(C)n(C)c1C | · | · | · | – | · | ·
CCS(=O)(=O)N1CCc2cc(C(=O)Nc3ccc(OC)c(Cl)c3)ccc21 | · | · | · | – | · | ·
O=C(CCC1CCCN(C(=O)c2ccc3c(c2)OCCO3)C1)NCc1ccccc1F (stereo not given) | – | 2.82µM | ? | 16.9µM | ? | ·
CSc1ccccc1C(=O)Nc1ccc2c(c1)CCC2 | ? | –[1.84 µM] | ? | 15µM | ? | ·

Screens: PubChem, National Center for Advancing Translational Sciences (NCATS)
